MCL1 BIM primary – disrupts human MCL1 binding to BIM-BH3 peptide; 320,000 compounds, 0.68% hits; Q07820; GST-MCL1 / FITC-Bim-BH3 fluorescence polarization; inhibition, % at 10.9 µM;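 active means inhibition above the mean inhibition of all tested compounds plus 3 SD, set per campaign, cut at about 40% in these data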;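 further: higher means more loss of mP so more displacement of Bim peptide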
eLon inh – inhibitors of E. coli Lon protease | P0A9M0 | purified E. coli Lon protease, fluorescence polarization | inhibition, % at 7.94 µM | 360,000 compounds, 0.42% hits | AID 602123; in the data active means inhibition above about 13%, passing the limit was not always enough
BCLXL inh – inhibitors of human Bcl-xL | Q07817 | GST-Bcl-xL / FITC-Bim BH3 peptide fluorescence polarization | inhibition, % at 10.9 µM | 320,000 compounds, 0.7% hits | AID 2129;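 active means inhibition above the mean of all tested compounds plus 3 SD, cutoff set per campaign, cut at about 30% in these data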;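 further: inhibitors lower millipolarization by displacing the labeled peptide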
EBV gp42 block – EBV gp42 inhibition | AID 1085 | 220,000 compounds, 0.42% hits | Q1HVG2 | Fluorescence polarization binding assay, mP read-out | inhibition, % (tested at 21.74 µM); in the data active means inhibition above about 50%
Target sequence (Q1HVG2 whole entry, looked up): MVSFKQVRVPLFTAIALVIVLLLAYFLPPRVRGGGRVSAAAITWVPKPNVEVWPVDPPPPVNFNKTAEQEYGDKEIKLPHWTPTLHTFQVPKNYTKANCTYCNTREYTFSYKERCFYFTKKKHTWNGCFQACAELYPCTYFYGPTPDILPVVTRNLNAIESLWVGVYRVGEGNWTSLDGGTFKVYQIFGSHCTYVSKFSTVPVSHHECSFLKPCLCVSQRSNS
MEX-5 binding – C. elegans MEX-5 TCR-2 RNA binding activity; Q9XUB2; MEX-5/FITC-TCR2 RNA binding, fluorescence polarization; active compounds read low; activity score (negative = inhibition of binding), % at 10 µM; 300,000 compounds, 0.38% hits; AID 1832;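 active means inhibition past about -25% in most replicates, and total fluorescence under double the plate's negative control median, limit read from the data; inconclusive means replicates evenly split on the limit, or fluorescence at least double controls; inactive means too little inhibition in most replicates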
Target sequence (Q9XUB2 whole entry, looked up): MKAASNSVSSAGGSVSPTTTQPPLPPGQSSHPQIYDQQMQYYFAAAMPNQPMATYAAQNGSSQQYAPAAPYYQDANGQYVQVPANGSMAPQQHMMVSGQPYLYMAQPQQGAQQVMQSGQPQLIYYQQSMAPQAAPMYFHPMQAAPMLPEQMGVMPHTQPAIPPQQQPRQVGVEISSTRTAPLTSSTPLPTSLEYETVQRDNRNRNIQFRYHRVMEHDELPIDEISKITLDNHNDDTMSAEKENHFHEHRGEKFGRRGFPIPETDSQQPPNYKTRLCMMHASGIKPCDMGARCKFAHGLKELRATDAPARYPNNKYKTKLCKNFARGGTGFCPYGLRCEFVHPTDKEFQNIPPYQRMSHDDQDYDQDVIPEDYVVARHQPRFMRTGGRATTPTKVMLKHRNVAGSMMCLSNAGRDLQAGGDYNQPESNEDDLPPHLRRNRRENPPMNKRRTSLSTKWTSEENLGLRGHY
GLD-1 TGE inh – GLD-1-TGE RNA interaction inhibition (C. elegans); 320,000 compounds, 0.44% hits; purified GLD-1 + fluorescein TGE RNA, fluorescence polarization; inhibition, % at 5.96 µM; Q17339;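 active means percent inhibition above a per-plate cutoff, the plate mean of test compounds plus 3 SD, cut at about 30% in these data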
Bcl-xL conf – Bcl-xL (human) inhibition, MCL1 counter-screen confirmation. inhibition, % at 10.9 µM. GST-Bcl-xL / FITC-Bim BH3 peptide FP binding. AID 2166. shares compounds with MCL1 BIM primary. 1,700 compounds, 54% hits;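 active means inhibition above a cutoff equal to the mean inhibition of all tested compounds plus 3 SD, cut at about 30% in these data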
MCL1 inh confirm – confirmation of human MCL1 and BIM-BH3 interaction inhibitors. shares compounds with MCL1 BIM primary. GST-MCL1 / FITC-Bim-BH3 fluorescence polarization. inhibition, % at 10.9 µM. 1,700 compounds, 61% hits. AID 2168;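 active means inhibition above the average of all tested compounds plus 3 SD, cut at about 40% in these data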
Large screens that a line does not name were inactive (follow-up assays come after a bar, where shown). In the library only some 1.5% were active in any assay of this set; here they are far more common.

O=C1C(Cl)=C(NC(=O)c2ccccc2)C(=O)C(Cl)=C1NC(=O)c1ccccc1	MCL1 BIM primary 57, BCLXL inh 36, MEX-5 binding -86 (no result: EBV gp42 block) | Bcl-xL conf 54 | MCL1 inh confirm 57
Cc1ccc(N/C=C2/Sc3ccccc3NC2=O)cc1	MEX-5 binding -54
CC1CCN(S(=O)(=O)CCNC(=O)c2ccc(F)cc2)CC1	none (no result: EBV gp42 block)
COC(=O)c1ccc(N)c(N=CC2=C(O)CC(C)(C)CC2=O)c1	MCL1 BIM primary 89.1, BCLXL inh 87.0, GLD-1 TGE inh 72.6 | Bcl-xL conf inactive | MCL1 inh confirm inactive
COc1cc(N)c(Cc2nccc3cc(OC)c(OC)cc23)cc1OC	MCL1 BIM primary 121, BCLXL inh 115 | Bcl-xL conf inactive | MCL1 inh confirm inactive
CC(=O)N(c1ccccc1C)C1CCCC1	none
CC1CCCC(NC(=S)NC(=O)c2ccco2)C1C (configuration not stated)	none (no result: MCL1 BIM primary, BCLXL inh, EBV gp42 block, MEX-5 binding)
O=C(CSc1nnc(SCc2ccccc2)s1)N/N=C/C=C/c1ccco1	MCL1 BIM primary 58, EBV gp42 block 68 | Bcl-xL conf inactive | MCL1 inh confirm 67
N=C1/C(=C\c2ccc(SCc3ccco3)o2)C(=O)N=C2SC=NN12	MCL1 BIM primary 63, BCLXL inh 51, MEX-5 binding -34 | Bcl-xL conf 50 | MCL1 inh confirm 68
CCCS(=O)(=O)NC(=O)C1(C)CCN(C(=O)c2ccc(F)c(Cl)c2)C1 (configuration not stated)	none (no result: MCL1 BIM primary, BCLXL inh, EBV gp42 block, MEX-5 binding, GLD-1 TGE inh)
O=C(Nc1nc(-c2ccco2)c(-c2ccco2)s1)c1cnccn1	MCL1 BIM primary 102, BCLXL inh 33 (no result: eLon inh, EBV gp42 block) | Bcl-xL conf inactive | MCL1 inh confirm inactive
O=C(c1ccccc1)c1ccc2c(c1)OCCOCCOCCO2	none
O=C(c1cc(-c2ccco2)nn1-c1cccc(Cl)c1)N1CCCCC1	MCL1 BIM primary 70 | Bcl-xL conf inactive | MCL1 inh confirm 65
Nc1ccc(S(N)(=O)=O)cc1	none (no result: eLon inh, EBV gp42 block)
Cn1c(=O)[nH]c2c(Cl)nccc21	none
COc1ccc(C(=O)NC(CC(C)C)C(=O)O)cc1 (configuration not stated)	none (no result: EBV gp42 block, MEX-5 binding)
CCCOc1ccc(-c2c(C(=O)N/N=C(\C)c3ccncc3)nnn2-c2nonc2N)cc1	none (no result: EBV gp42 block)
CCN(CC)c1ccc(/C=C2/C(=O)ON=C2C)cc1	none
Cc1ccc(C(=O)Nc2nnc(CC(=O)N/N=C/c3ccc(O)c(O)c3)s2)cc1	MCL1 BIM primary 76.0 (no result: EBV gp42 block) | Bcl-xL conf 51.0 | MCL1 inh confirm 79.6
O=C(/C=C1\NC2(CCCC2)Cc2ccccc21)C(=O)N/N=C/c1ccc(O)c(O)c1	MCL1 BIM primary 41.6 | Bcl-xL conf 30.7 | MCL1 inh confirm 43.0
C[C@@H]1NC(=O)N(c2ccc(F)cc2)C1=O	none (no result: MCL1 BIM primary, BCLXL inh, EBV gp42 block, GLD-1 TGE inh)
O=S(=O)(CCC1CCCCN1)c1ccccc1 (configuration not stated)	none (no result: EBV gp42 block)
O=C(ONC(=O)C1C2C=CC(C2)C1C(=O)NOC(=O)c1ccccc1)c1ccccc1 (configuration not stated)	none (no result: MCL1 BIM primary, BCLXL inh, EBV gp42 block, MEX-5 binding, GLD-1 TGE inh)
CCN(CC)S(=O)(=O)c1ccc(OC)c(NC(=O)CSCc2c(C)noc2C)c1	none (no result: MCL1 BIM primary, BCLXL inh, EBV gp42 block, MEX-5 binding)
CC(=O)C1=C(c2ccccc2)OC(N)=C(C#N)C1c1ccccc1C (configuration not stated)	none
Cc1ccc(C(=O)N/C(=C\c2ccc(-c3ccccc3[N+](=O)[O-])o2)C(=O)NCCN(C)C)cc1	MCL1 BIM primary 65.8, BCLXL inh 56.3 (no result: EBV gp42 block) | Bcl-xL conf inactive | MCL1 inh confirm inactive
CCNc1nc(-c2cc(C)n(Cc3ccco3)c2C)cs1	MCL1 BIM primary 46, BCLXL inh 41 | Bcl-xL conf inactive | MCL1 inh confirm inactive
CCOC(=O)C(C)On1c(-c2ccccc2)nc2ccc([N+](=O)[O-])cc21 (configuration not stated)	none
COc1cc(-c2nc(-c3ccccn3)no2)cc(OC)c1OC	MCL1 BIM primary 41 | Bcl-xL conf inactive | MCL1 inh confirm inactive
O=C(CCc1nc(-c2ccccc2)no1)NC1CCCCCC1	none (no result: EBV gp42 block, MEX-5 binding)
CCOc1ccc(C(=O)NNC(=O)CCNC(=O)c2ccc(Br)cc2)cc1OC	none (no result: EBV gp42 block, MEX-5 binding)
Clc1ccc(-c2cn3nc4c(nc3n2)CCCC4)cc1	MCL1 BIM primary 106.5, BCLXL inh 103.6, GLD-1 TGE inh 81.5 | Bcl-xL conf 76.5 | MCL1 inh confirm 89.4
CN(C)c1nc(-c2cn(CCC#N)c3ccccc23)cs1	MCL1 BIM primary 69, BCLXL inh 65, GLD-1 TGE inh 34 (no result: EBV gp42 block) | Bcl-xL conf 34 | MCL1 inh confirm 49
Cc1ccccc1-n1c(SC/C(O)=C(\C#N)c2nc3ccccc3[nH]2)nnc1-c1ccncc1	none
Cc1ccc(C(=O)N/C(=C\c2ccc(-c3ccccc3[N+](=O)[O-])o2)C(=O)NCCCN(C)C)cc1	MCL1 BIM primary 79.7, BCLXL inh 75.9, MEX-5 binding -26.6, GLD-1 TGE inh 51.3 (no result: EBV gp42 block) | Bcl-xL conf inactive | MCL1 inh confirm inactive
O=C(Cc1ccc(NC(=O)C2CCCN(C(=O)C3CCC3)C2)cc1)Nc1cccc(C(=O)N2CCCC2)c1 (configuration not stated)	none (no result: MCL1 BIM primary, BCLXL inh, EBV gp42 block, MEX-5 binding, GLD-1 TGE inh)
CC(C(=O)O)N1C(=O)/C(=C/C=C/c2ccco2)SC1=S (configuration not stated)	MCL1 BIM primary 83, BCLXL inh 50, MEX-5 binding -87 (no result: EBV gp42 block) | Bcl-xL conf 58 | MCL1 inh confirm 87
COc1ccc2[nH]c3c(c2c1)CCNC3c1ccc([N+](=O)[O-])o1 (configuration not stated)	MCL1 BIM primary 96, BCLXL inh 87, MEX-5 binding -50, GLD-1 TGE inh 37 (no result: EBV gp42 block) | Bcl-xL conf 79 | MCL1 inh confirm 101
CCSc1nc2sc3c(c2c(=O)[nH]1)CCCC3	EBV gp42 block 65.8
CC(=O)[C@H]1[C@H](c2cccc(Cl)c2)C(C#N)(C#N)[C@@H]2c3ccccc3C=CN21	BCLXL inh 31.3, GLD-1 TGE inh 33.6 (no result: eLon inh)
CCCN1CCC2(CC1)C(C#N)=C(N)Oc1c2sc2nc(C)cc(C)c12	MCL1 BIM primary 70, BCLXL inh 69 | Bcl-xL conf 45 | MCL1 inh confirm 46
Cc1cccc(Nc2c([N+](=O)[O-])ccc3nonc23)c1C	none (no result: MCL1 BIM primary, BCLXL inh, EBV gp42 block, GLD-1 TGE inh)
COc1ccc2nc(N3C(=O)C(O)=C(C(=O)c4ccco4)C3c3ccc(C)o3)sc2c1 (configuration not stated)	none (no result: MCL1 BIM primary, BCLXL inh, EBV gp42 block, MEX-5 binding, GLD-1 TGE inh)
CC1CCN(CC(=O)NCc2ccco2)CC1	MCL1 BIM primary 67.6 | Bcl-xL conf inactive | MCL1 inh confirm inactive
CCCC(C)(C)C(=O)N1CCC1(C)C(=O)NS(=O)(=O)c1ccccc1Cl (configuration not stated)	none (no result: MCL1 BIM primary, BCLXL inh, EBV gp42 block, MEX-5 binding, GLD-1 TGE inh)
O=C(CCCn1cncn1)N1CCCC(N2CCN(c3ccccc3F)CC2)C1 (configuration not stated)	none (no result: EBV gp42 block, MEX-5 binding)

Source: PubChem BioAssay
